Compound activity: PubChem, several laboratories
FID counter: displaces DNA intercalator in HCV helicase counter-screen; DNA fluorescent intercalator displacement, fluorescence; inhibition, % at 7.9 µM; 0.17% of 290,000 active; in the data active means inhibition above about 37%;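 further: higher means more ethidium bromide displaced from hairpin DNA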
CendR NRP1 mod: NRP-1/CendR interaction modulation | AID 602438 | 0.85% of 360,000 active | FAM-RPARPAR peptide binding to NRP-1, fluorescence polarization | inhibition, % at 25 µM | O14786;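 active means inhibition or corrected inhibition above about 18%, plus a signal ratio from 0.5 to 1.5, limit read from the data, passing the limit was not always enough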
miR-122 sensor: inhibitors of miR-122 in Huh7 cells | Huh7 miR-122 Renilla luciferase sensor, 48 h; neutral wells = 0, positive control = 100 | 0.3% of 340,000 active | activation (reporter increase), % at 12.5 µM;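 active means mean replicate activation score at least 90 and every replicate individually at or above 90; inconclusive means only one of the two criteria met; inactive means neither criterion met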;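 further: higher luciferase means less miR-122 activity so hits act as miR-122 inhibitors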
RAD54 inh: blocks human RAD54 Holliday junction branch migration. inhibition, % at 10.4 µM. 0.14% of 360,000 active. FAM/BHQ fluorescence. Q92698;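 active means mean normalized replicate activity at least 40 and at least half of replicates scoring 40 or more; inconclusive means only one of the two criteria met; inactive means mean below 40 and under half of replicates reaching 40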;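 further: inhibitors cause a drop in the FAM fluorescence signal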
Target sequence (Q92698 whole entry, looked up): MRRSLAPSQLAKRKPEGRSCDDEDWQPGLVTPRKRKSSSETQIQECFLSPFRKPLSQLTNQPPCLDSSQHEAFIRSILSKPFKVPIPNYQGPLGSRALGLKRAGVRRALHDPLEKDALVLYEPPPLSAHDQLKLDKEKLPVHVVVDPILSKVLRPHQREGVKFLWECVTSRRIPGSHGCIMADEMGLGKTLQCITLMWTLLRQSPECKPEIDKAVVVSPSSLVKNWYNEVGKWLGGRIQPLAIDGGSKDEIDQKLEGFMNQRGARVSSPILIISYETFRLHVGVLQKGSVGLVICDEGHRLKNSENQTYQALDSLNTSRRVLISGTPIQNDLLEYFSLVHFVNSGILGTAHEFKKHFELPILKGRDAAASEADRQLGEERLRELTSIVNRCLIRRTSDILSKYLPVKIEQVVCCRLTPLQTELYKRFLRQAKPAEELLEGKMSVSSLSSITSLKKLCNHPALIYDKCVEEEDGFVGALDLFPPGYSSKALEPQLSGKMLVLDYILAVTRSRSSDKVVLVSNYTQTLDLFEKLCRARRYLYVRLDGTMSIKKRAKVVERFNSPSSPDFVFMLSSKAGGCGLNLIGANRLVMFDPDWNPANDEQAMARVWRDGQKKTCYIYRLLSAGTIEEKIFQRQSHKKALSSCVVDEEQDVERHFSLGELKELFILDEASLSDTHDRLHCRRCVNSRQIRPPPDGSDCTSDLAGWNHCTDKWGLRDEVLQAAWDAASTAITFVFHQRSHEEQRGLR
N-glyco inh: N-linked glycosylation inhibition; D54 ERlucT glycosylation luciferase reporter, 24 h; percent of 100 nM tunicamycin response; reporter increase, % at 12.5 µM; 0.23% of 360,000 active;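 active means mean luciferase reporter signal, scaled so untreated is 0 and the glycosylation-blocking control 100, at or above a set limit in every replicate; inconclusive means mean reaches the limit but not every replicate does; inactive means mean below the limit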;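 further: luciferase carries N-glycosylation sites so blocking glycosylation raises the light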
RAD52 anneal inh: blocks human RAD52 DNA annealing. recombinant RAD52 DNA annealing, FRET fluorescence. inhibition, % at 18.7 µM. 0.46% of 360,000 active. AID 651710;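 active means every replicate showing at least 50% inhibition; inconclusive means mean inhibition at least 50% but not in every replicate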
Of the large screens only hits and unclear results are named; the others gave an inactive call. Only some compounds are listed: those with a hit (about 1.5% of all), similar ones and a draw of the others.

C/C(=C\c1ccc2c(c1)OCO2)C1Nc2cccc3cccc(c23)N1	CendR NRP1 mod 16.9 (no result: FID counter)
COCC(=O)N(C)C[C@@H]1Oc2cc(C#CCC(C)C)ccc2S(=O)(=O)N([C@H](C)CO)C[C@@H]1C	none (no result: FID counter, CendR NRP1 mod, N-glyco inh)
c1ccc(-n2nnnc2NCCCN2CCOCC2)cc1	CendR NRP1 mod 30 (no result: RAD52 anneal inh)
CO[C@H]1CN(C)C(=O)c2cc(NS(C)(=O)=O)ccc2OC[C@@H](C)N(Cc2cccnc2)C[C@@H]1C	none (no result: FID counter, CendR NRP1 mod, RAD54 inh, N-glyco inh, RAD52 anneal inh)
C#CCOCCOCCOCCNc1nc(N2CCN(C(=O)Cn3cc(CCCN=C(N)N)nn3)CC2)nc(N2CCN(C(=O)Cn3cc(CCCN=C(N)N)nn3)CC2)n1	none (no result: CendR NRP1 mod, miR-122 sensor, RAD54 inh, N-glyco inh, RAD52 anneal inh)
CC(C)(C)c1nnc2sc(SCC(=O)c3ccc4c(c3)OCCO4)nn2c1=O	N-glyco inh 40
CC1(c2ccc3noc(-c4ccc(F)cc4)c3c2)OCCO1	CendR NRP1 mod 26.8 (no result: RAD52 anneal inh)
C[C@H]1CCCCO[C@@H](CN(C)C(=O)CCCN(C)C)[C@@H](C)CN([C@@H](C)CO)C(=O)c2cc(NC(=O)Nc3ccc(F)cc3)ccc2O1	RAD52 anneal inh 52 (no result: FID counter, CendR NRP1 mod, N-glyco inh)
COc1cccc(S(=O)(=O)Nc2ccc3c(c2)[C@@H]2C[C@@H](CC(=O)NC4CCCCC4)O[C@@H](CO)[C@@H]2O3)c1	none (no result: FID counter, CendR NRP1 mod, N-glyco inh)
COc1ccc(C#Cc2cnc3c(c2)C(=O)N([C@@H](C)CO)C[C@H](C)[C@H](CN(C)C(=O)CC2CC2)O3)cc1	none (no result: FID counter, CendR NRP1 mod, N-glyco inh)
c1ccc(-c2ccc3sccc3n2)cc1	CendR NRP1 mod 27 (no result: FID counter)
COc1ccc(NC(=O)N(C)C[C@@H]2Oc3ccc(NC(=O)Nc4cccc5ccccc45)cc3C(=O)N([C@H](C)CO)C[C@@H]2C)cc1	none (no result: FID counter, CendR NRP1 mod, N-glyco inh)
COc1ccc(NC(=O)Nc2cccc3c2O[C@@H](CN(C)S(=O)(=O)c2ccc(OC)cc2)[C@H](C)CN([C@@H](C)CO)C3=O)cc1	none (no result: FID counter, CendR NRP1 mod, N-glyco inh)
O=C(C1=C[C@H](c2ccc(C(F)(F)F)cc2)C[C@H](OCCCCO)O1)N1CCN(Cc2ccc3c(c2)OCO3)CC1	CendR NRP1 mod 29
Nc1nc(-c2ccc(Br)s2)c(Br)s1	CendR NRP1 mod 30 (no result: RAD52 anneal inh)
COc1cc(/C=N/NC(=O)c2cccs2)ccc1OCc1ccccc1	none (no result: RAD52 anneal inh)
COC(=O)CCC(=O)OC1(C)C(=O)C=C2C=C(C3CC3)N(c3ccccc3)C=C2C1=O (configuration not stated)	none (no result: FID counter)
O=C(C[C@@H]1CC[C@H]2[C@@H](COC[C@H](O)CN2S(=O)(=O)c2ccc(F)cc2)O1)NCCN1CCCCC1	none (no result: FID counter, CendR NRP1 mod, N-glyco inh)
Cc1noc(C)c1NC(=O)Nc1cccc2c1O[C@H](CN(C)S(C)(=O)=O)[C@@H](C)CN([C@@H](C)CO)C2=O	none (no result: FID counter, CendR NRP1 mod, N-glyco inh)
CC(C)(C)S(=O)(=O)N1C[C@H]2CC/C=C\C/C(c3ccccc3)=C\2[C@@H]1CCO	N-glyco inh 38 (no result: FID counter)
COCC1CCN(C(=O)C2CCC(=O)N(Cc3cccc(F)c3)C2)CC1 (configuration not stated)	CendR NRP1 mod 26 (no result: N-glyco inh)
Cc1ccc(S(=O)(=O)Nc2ccc3c(c2)C(=O)N([C@H](C)CO)C[C@@H](C)[C@H](CN(C)C(=O)Nc2cccc4ccccc24)O3)cc1	none (no result: FID counter, CendR NRP1 mod, N-glyco inh, RAD52 anneal inh)
CN(C)/C(=N\S(=O)(=O)c1ccccc1)c1ccccc1	CendR NRP1 mod 27.3
CC(O)C1CCC2C3CCC4CC(O)CCC4(C)C3C(=O)CC12C (configuration not stated)	none (no result: FID counter)
C[C@@]12C(=O)Nc3ccc(F)cc3C(=O)N1[C@H]1c3cc(Cl)ccc3OC[C@@H]1[C@@H]2c1ccccc1	N-glyco inh 28 (no result: FID counter)
O=C(C[C@@H]1C/C=C/CC[C@H](Cc2ccc(F)cc2)C(=O)O[C@H](c2ccccc2)CNC1=O)NCCO	none (no result: FID counter, miR-122 sensor)
O=C(NCCCN1CCCCCC1)c1cc2c(=O)oc3ccccc3c2s1	none
O=C(NCC[C@@H]1CC[C@@H](NC(=O)C2CCC2)[C@H](CO)O1)Nc1ccc(Cl)cc1	none (no result: FID counter, CendR NRP1 mod, miR-122 sensor, N-glyco inh)
Cc1ccc2nc(-c3ccc(SCC(=O)Nc4nc(C)cs4)nc3)[nH]c2c1	none (no result: RAD52 anneal inh)
COc1cc(C2NCCc3c2[nH]c2ccccc32)ccc1OC(C)C (configuration not stated)	FID counter 37.0 (no result: CendR NRP1 mod, miR-122 sensor, N-glyco inh)
Cc1cccc(NS(=O)(=O)c2ccc3c(c2)OCCO3)c1	miR-122 sensor 118.9 (no result: RAD52 anneal inh)
N#C[C@@H]1N[C@@H](CO)[C@H]1c1ccc(-c2cccc(F)c2)cc1	none (no result: FID counter, CendR NRP1 mod, miR-122 sensor, N-glyco inh)
CCNC(=S)N1CCN(c2ccccn2)CC1	none (no result: miR-122 sensor, RAD54 inh)
CCOc1ccccc1CN(Cc1ccco1)S(=O)(=O)c1ccc(-n2cnnn2)c(OC)c1	miR-122 sensor 138
O=C(Nc1ccc(Cc2ccncc2)cc1)c1ccc([N+](=O)[O-])o1	N-glyco inh 34.3
Nc1nc(SCc2ccccc2)c2ncn(C3OC(CO)C(O)C3O)c2n1 (configuration not stated)	none (no result: FID counter)
C[C@@H]1CN([C@@H](C)CO)C(=O)Cc2cc(NC(=O)Nc3ccc(F)cc3)ccc2O[C@H]1CN(C)S(=O)(=O)c1cccs1	none (no result: FID counter, CendR NRP1 mod, N-glyco inh)
COc1ccc(NC(=O)Nc2ccc3c(c2)C(=O)N([C@H](C)CO)C[C@@H](C)[C@@H](CN(C)Cc2ccccc2)OCCCC[C@H](C)O3)cc1	RAD52 anneal inh 51 (no result: FID counter, CendR NRP1 mod, N-glyco inh)
O=C(Nc1ccc(Cl)cc1)N1CCSC1=NCc1ccccc1	none (no result: miR-122 sensor, RAD54 inh)
COc1cccc(CNCCc2c[nH]c3ccccc23)c1OCc1ccccc1	FID counter 52 (no result: miR-122 sensor, RAD54 inh)
CNc1cccccc1=S	CendR NRP1 mod 25 (no result: RAD52 anneal inh)
COC(=O)[C@@]1(Cc2ccc(OC)cc2)[C@H]2c3cc(C(=O)N4CCCC4)n(CCN4CCOCC4)c3C[C@H]2CN1C(=O)c1ccccc1	CendR NRP1 mod 23 (no result: FID counter, miR-122 sensor, RAD54 inh, N-glyco inh)
COc1ccc(OC)c(NS(=O)(=O)c2ccc(N3CCCC3=O)cc2)c1	miR-122 sensor 120.0 (no result: RAD52 anneal inh)
O=C(Nc1ccc(Cl)c([N+](=O)[O-])c1)C(NCCCO)c1ccccc1 (configuration not stated)	miR-122 sensor 226 (no result: RAD52 anneal inh)
CC(C)(C)c1ccc(CNc2ccc([N+](=O)[O-])cn2)cc1	CendR NRP1 mod 32 (no result: miR-122 sensor, RAD54 inh, RAD52 anneal inh)
O=C(CN1C(=O)c2ccccc2C1=O)NC1CCC(O)CC1 (configuration not stated)	CendR NRP1 mod 25 (no result: FID counter)
CCOC(=O)c1ccc(NC(=O)O[C@H]2[C@H](OC(=O)Nc3ccccc3)[C@@H](OC(=O)Nc3ccccc3)[C@@H](OC)O[C@@H]2CO)cc1	none (no result: FID counter, CendR NRP1 mod, miR-122 sensor, N-glyco inh)
CCOc1ccc(NC(=O)C2CC3CCC2C3)cc1 (configuration not stated)	CendR NRP1 mod 28 (no result: FID counter)
C[C@@H]1CN([C@@H](C)CO)C(=O)c2cccc(NC(=O)c3ccc(-c4nccs4)cc3)c2O[C@H]1CN(C)S(=O)(=O)c1cccs1	none (no result: FID counter, CendR NRP1 mod, N-glyco inh)
O=C(CC1C(=O)NCCN1Cc1cccc(C(F)(F)F)c1)NCCc1cnccn1 (configuration not stated)	CendR NRP1 mod 21
CCN1CCN(C(c2cccs2)C(C)NC(=O)c2ccccc2F)CC1 (configuration not stated)	CendR NRP1 mod 25
